Values joined by “and” are separate entries in the source; they are usually repeats but may differ in a detail not shown here. Equal entries are not always repeated. Records with an inconclusive call do not appear. A call without a number means that no potency is given here. A structure can be active in one record and inactive in another. Active and inactive are the calls of the source. Unless noted, the call rests on the fitted dose curve; in most records, active means well fitted curve in the direction sought with a large enough effect; inconclusive means small, poorly fitted or top-dose-only effect, or another doubt; inactive means no such curve, though single readings can be large; an effect the other way counts as inactive or inconclusive.
Test: P-glycoprotein substrates identified in KB-3-1 adenocarcinoma cell line, qHTS therapeutic library screen (AID 1346986); further: nearly all actives have a fitted effect of over 60% in size
Conditions: KB-3-1 parental cells viability, CellTiter-Glo, 72 h; series mostly up to 44.5 µM
In short: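 KB-3-1 parental and colchicine-selected P-gp-overexpressing KB-8-5-11 cells (colchicine omitted during assay), 500 cells/well, dosed in dose-response for 72 h at 37 °C; CellTiter-Glo luminescence. Cytotoxic: curve class -1.1 to -2.4, max response >50%, AC50 < 10 uM.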

Q: Which outcome does the source give for `CC(C)(Oc1ccc(C2CC2(Cl)Cl)cc1)C(=O)O` (centres undefined) here?
A: inactive [at 93.4 µM]

Q: For `O=C1N(c2ccccc2)c2ccccc2C1(Cc1ccncc1)Cc1ccncc1`, which outcome is on record?
A: inactive

Q: With `Nc1c2c(nc3ccccc13)CCCC2` as the compound, how does the outcome read?
A: inactive

Q: Which outcome does the source give for `CN(C)CCOC(c1ccccc1)c1ccccc1` here?
A: inactive

Q: With `O=c1c(-c2ccc(O)cc2)coc2cc(O)cc(O)c12` as the compound, how does the outcome read?
A: inactive

Q: Which outcome does the source give for `NCCc1cnc[nH]1` here?
A: inactive

Q: Which outcome does the source give for `CN(C)C(=N)N=C(N)N` here?
A: inactive [setting not given]

Q: With `O=C(c1ccc(OCCN2CCCCC2)cc1)c1c(-c2ccc(O)cc2)sc2cc(O)ccc12` as the compound, how does the outcome read?
A: inactive

Q: Which outcome does the source give for `CC(C)(C)C(=O)Oc1ccc(S(=O)(=O)Nc2ccccc2C(=O)NCC(=O)O)cc1` here?
A: inactive

Q: For `Cc1cn([C@H]2C=C[C@@H](CO)O2)c(=O)[nH]c1=O`, which outcome is on record?
A: inactive [at 93.4 µM]

Q: With `Nc1ccn([C@H]2CC[C@@H](CO)O2)c(=O)n1` as the compound, how does the outcome read?
A: inactive

Q: For `Cc1ccc(-c2cc(C(F)(F)F)nn2-c2ccc(S(N)(=O)=O)cc2)cc1`, which outcome is on record?
A: inactive

Q: Which outcome does the source give for `CC1COc2c(N3CCN(C)CC3)c(F)cc3c(=O)c(C(=O)O)cn1c23` (centres undefined) here?
A: inactive

Q: Which outcome does the source give for `CC1(C)O[C@H]2CC(=O)OC[C@]23[C@H]2CC[C@@]4(C)[C@H](c5ccoc5)OC(=O)[C@H]5O[C@]54[C@]2(C)C(=O)C[C@@H]13` here?
A: inactive

Test: P-glycoprotein substrates identified in KB-8-5-11 adenocarcinoma cell line, qHTS therapeutic library screen (AID 1346987); further: nearly all actives have a fitted effect of over 65% in size; further: potency means the concentration at half of the fitted maximal effect
Conditions: KB-8-5-11 (P-gp overexpressing) viability, CellTiter-Glo, 72 h; series mostly up to 44.5 µM
In short: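 KB-8-5-11, a colchicine-selected P-gp-overexpressing KB-3-1 subline, was grown without colchicine for the assay. Cells were seeded at 500 cells/well, dosed in concentration-response and incubated 72 h at 37 degree C, 5% CO2. Viability was read by CellTiter-Glo luminescence.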

Q: With `CCOC(=O)C(C)(C)Oc1ccc(Cl)cc1` as the compound, how does the Potency read?
A: inactive

Q: Which Potency does the source give for `O=C(CCCN1CCC(O)(c2ccc(Cl)cc2)CC1)c1ccc(F)cc1` here?
A: 18.4 µM (active)

Q: With `CC(C)(Oc1ccc(C2CC2(Cl)Cl)cc1)C(=O)O` (centres undefined) as the compound, how does the Potency read?
A: inactive

Q: For `Cn1cnc2c1c(=O)[nH]c(=O)n2C`, which Potency is on record?
A: inactive and 16.6 µM (active)

Q: With `O=C1N(c2ccccc2)c2ccccc2C1(Cc1ccncc1)Cc1ccncc1` as the compound, how does the Potency read?
A: inactive

Q: With `O=c1c(O)c(-c2ccc(O)c(O)c2)oc2cc(O)cc(O)c12` as the compound, how does the Potency read?
A: inactive

Q: For `COc1ccc2c(c1)c(CC(=O)O)c(C)n2C(=O)c1ccc(Cl)cc1`, which Potency is on record?
A: inactive

Q: With `CCC1(c2ccccc2)C(=O)NCNC1=O` as the compound, how does the Potency read?
A: inactive

Q: Which Potency does the source give for `CCOC(=O)c1ncn2c1CN(C)C(=O)c1cc(F)ccc1-2` here?
A: inactive

Q: For `N[C@@H](Cc1c[nH]c2ccc(O)cc12)C(=O)O`, which Potency is on record?
A: inactive

Q: Which Potency does the source give for `COc1ccc(C2CNC(=O)C2)cc1OC1CCCC1` (centres undefined) here?
A: inactive

Q: With `C[C@H]1c2cccc(O)c2C(O)=C2C(=O)[C@]3(O)C(O)=C(C(N)=O)C(=O)[C@@H](N(C)C)[C@@H]3[C@@H](O)[C@@H]21` as the compound, how does the Potency read?
A: inactive

Q: Which Potency does the source give for `NS(=O)(=O)c1cc2c(cc1Cl)NCNS2(=O)=O` here?
A: inactive

Q: For `CN(C)CCOC(c1ccccc1)c1ccccc1`, which Potency is on record?
A: inactive

Q: For `CN1C2CCC1CC(OC(=O)C(CO)c1ccccc1)C2` (centres undefined), which Potency is on record?
A: inactive

Q: For `COc1ccc2[nH]cc(CCNC(C)=O)c2c1`, which Potency is on record?
A: inactive

Q: Which Potency does the source give for `Cc1ccccc1N1C(=O)c2cc(S(N)(=O)=O)c(Cl)cc2NC1C` (centres undefined) here?
A: inactive

Q: Which Potency does the source give for `CN(C)c1nc(N(C)C)nc(N(C)C)n1` here?
A: inactive

Q: For `Nc1nc2c(ncn2COC(CO)CO)c(=O)[nH]1`, which Potency is on record?
A: inactive and 16.6 µM (active)

Q: For `O=c1c(-c2ccc(O)cc2)coc2cc(O)cc(O)c12`, which Potency is on record?
A: inactive

Q: For `NCCc1cnc[nH]1`, which Potency is on record?
A: inactive

Q: For `COc1ccccc1OCCNCC(O)COc1cccc2[nH]c3ccccc3c12` (centres undefined), which Potency is on record?
A: inactive

Q: With `CN(C)C(=N)N=C(N)N` as the compound, how does the outcome read?
A: inactive [setting not given]

Q: For `CC(C)Cc1ccc(C(C)C(=O)O)cc1` (centres undefined), which Potency is on record?
A: inactive

Q: For `CCN1CCCC1CNC(=O)c1cc(S(=O)(=O)CC)c(N)cc1OC` (centres undefined), which Potency is on record?
A: inactive

Q: With `O=C(C1CCCCC1)N1CC(=O)N2CCc3ccccc3C2C1` (centres undefined) as the compound, how does the Potency read?
A: inactive

Q: Which Potency does the source give for `CC(C)(C)C(=O)Oc1ccc(S(=O)(=O)Nc2ccccc2C(=O)NCC(=O)O)cc1` here?
A: inactive

Q: For `Cc1cn([C@H]2C=C[C@@H](CO)O2)c(=O)[nH]c1=O`, which Potency is on record?
A: inactive

Q: Which Potency does the source give for `Nc1ccn([C@H]2CC[C@@H](CO)O2)c(=O)n1` here?
A: inactive

Q: Which Potency does the source give for `CC1COc2c(N3CCN(C)CC3)c(F)cc3c(=O)c(C(=O)O)cn1c23` (centres undefined) here?
A: inactive

Q: For `CC1(C)O[C@H]2CC(=O)OC[C@]23[C@H]2CC[C@@]4(C)[C@H](c5ccoc5)OC(=O)[C@H]5O[C@]54[C@]2(C)C(=O)C[C@@H]13`, which Potency is on record?
A: inactive

Test: Natriuretic polypeptide receptor (hNpr1) antagonism - Pilot counterscreen GloSensor control cell line (AID 1347045; calls by dose curve)
Conditions: HEK293 cGMP GloSensor cells, SNP-stimulated luminescence, 20 min; series mostly up to 38.3 µM
In short: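 HEK293 cGMP GloSensor cells preloaded 2 h with 2% GloSensor reagent, then compound 30 min before baseline luminescence read. Stimulated with 50 uM sodium nitroprusside, 20 min at room temperature, then read again; counterscreen for Npr1 antagonism.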

Q: With `CCOC(=O)C(C)(C)Oc1ccc(Cl)cc1` as the compound, how does the Potency read?
A: inactive

Q: For `O=C(CCCN1CCC(O)(c2ccc(Cl)cc2)CC1)c1ccc(F)cc1`, which Potency is on record?
A: inactive

Q: With `CC(C)(Oc1ccc(C2CC2(Cl)Cl)cc1)C(=O)O` (centres undefined) as the compound, how does the Potency read?
A: inactive

Q: Which Potency does the source give for `Cn1cnc2c1c(=O)[nH]c(=O)n2C` here?
A: inactive

Q: With `O=C1N(c2ccccc2)c2ccccc2C1(Cc1ccncc1)Cc1ccncc1` as the compound, how does the Potency read?
A: inactive

Q: With `O=c1c(O)c(-c2ccc(O)c(O)c2)oc2cc(O)cc(O)c12` as the compound, how does the Potency read?
A: inactive

Q: For `Nc1c2c(nc3ccccc13)CCCC2`, which Potency is on record?
A: inactive

Q: With `COc1ccc2c(c1)c(CC(=O)O)c(C)n2C(=O)c1ccc(Cl)cc1` as the compound, how does the Potency read?
A: inactive

Q: With `CCC1(c2ccccc2)C(=O)NCNC1=O` as the compound, how does the Potency read?
A: inactive

Q: Which Potency does the source give for `CCOC(=O)c1ncn2c1CN(C)C(=O)c1cc(F)ccc1-2` here?
A: inactive

Q: With `N[C@@H](Cc1c[nH]c2ccc(O)cc12)C(=O)O` as the compound, how does the Potency read?
A: inactive

Q: Which Potency does the source give for `COc1ccc(C2CNC(=O)C2)cc1OC1CCCC1` (centres undefined) here?
A: inactive

Q: For `C[C@H]1c2cccc(O)c2C(O)=C2C(=O)[C@]3(O)C(O)=C(C(N)=O)C(=O)[C@@H](N(C)C)[C@@H]3[C@@H](O)[C@@H]21`, which Potency is on record?
A: inactive

Q: Which Potency does the source give for `NS(=O)(=O)c1cc2c(cc1Cl)NCNS2(=O)=O` here?
A: inactive

Q: For `CN(C)CCOC(c1ccccc1)c1ccccc1`, which Potency is on record?
A: inactive

Q: With `CN1C2CCC1CC(OC(=O)C(CO)c1ccccc1)C2` (centres undefined) as the compound, how does the Potency read?
A: inactive

Q: Which Potency does the source give for `COc1ccc2[nH]cc(CCNC(C)=O)c2c1` here?
A: inactive

Q: With `Cc1ccccc1N1C(=O)c2cc(S(N)(=O)=O)c(Cl)cc2NC1C` (centres undefined) as the compound, how does the Potency read?
A: inactive

Q: With `CN(C)c1nc(N(C)C)nc(N(C)C)n1` as the compound, how does the Potency read?
A: inactive

Q: Which Potency does the source give for `Nc1nc2c(ncn2COC(CO)CO)c(=O)[nH]1` here?
A: inactive

Q: Which Potency does the source give for `O=c1c(-c2ccc(O)cc2)coc2cc(O)cc(O)c12` here?
A: inactive

Q: Which Potency does the source give for `NCCc1cnc[nH]1` here?
A: inactive

Q: With `COc1ccccc1OCCNCC(O)COc1cccc2[nH]c3ccccc3c12` (centres undefined) as the compound, how does the Potency read?
A: inactive

Q: With `CC(C)Cc1ccc(C(C)C(=O)O)cc1` (centres undefined) as the compound, how does the Potency read?
A: inactive

Q: For `CCN1CCCC1CNC(=O)c1cc(S(=O)(=O)CC)c(N)cc1OC` (centres undefined), which Potency is on record?
A: inactive

Q: With `O=C(C1CCCCC1)N1CC(=O)N2CCc3ccccc3C2C1` (centres undefined) as the compound, how does the Potency read?
A: inactive

Q: For `O=C(c1ccc(OCCN2CCCCC2)cc1)c1c(-c2ccc(O)cc2)sc2cc(O)ccc12`, which Potency is on record?
A: inactive

Q: With `Cc1cn([C@H]2C=C[C@@H](CO)O2)c(=O)[nH]c1=O` as the compound, how does the Potency read?
A: inactive

Q: For `Nc1ccn([C@H]2CC[C@@H](CO)O2)c(=O)n1`, which Potency is on record?
A: inactive

— PubChem BioAssay (NCATS)
